SMILES strings stand for the structures. Where “and” joins values, the source holds several entries; their conditions need not be identical. Equal entries are not always repeated. Screen size: about 16,000 compounds; about 4,000 (25%) were called active. Not shown: some 26% with an inconclusive outcome. Calls come from the whole dose curve; as a rule, active = well fitted curve in the direction sought with a large enough effect; inconclusive = small, poorly fitted or top-dose-only effect, or effect the other way; inactive = no such curve, though single readings can be large or run the other way. These entries were drawn from the full list. Some compounds were tested as several samples or in several runs, with calls that do not always agree. Square brackets hold non-standard residues; d marks the D form. Peptide text beside a SMILES is read from it. * marks the point of attachment. ξ: configuration not given here. Cbz = O=C(OCc1ccccc1)*; PhAc = O=C(Cc1ccccc1)*; OBn = c1ccc(CO*)cc1; ξP = O=C(O)C1CCCN1

We go through 59 compounds from PubChem BioAssay AID1851 (National Center for Advancing Translational Sciences (NCATS), 2009).
% is set by controls: 0 for no effect and ±100 for the full control effect.

This test deals with Cytochrome P450 2C9 (Homo sapiens) (UniProt P11712). Kind of test: Cytochrome panel assay with activity outcomes. To be noted: recombinant CYP, pro-luciferin dealkylation, luminescence, p450-cyp2c9; series mostly up to 57.1 µM.
Cytochrome P450 2C9 (Homo sapiens), sequence (P11712 whole entry, looked up): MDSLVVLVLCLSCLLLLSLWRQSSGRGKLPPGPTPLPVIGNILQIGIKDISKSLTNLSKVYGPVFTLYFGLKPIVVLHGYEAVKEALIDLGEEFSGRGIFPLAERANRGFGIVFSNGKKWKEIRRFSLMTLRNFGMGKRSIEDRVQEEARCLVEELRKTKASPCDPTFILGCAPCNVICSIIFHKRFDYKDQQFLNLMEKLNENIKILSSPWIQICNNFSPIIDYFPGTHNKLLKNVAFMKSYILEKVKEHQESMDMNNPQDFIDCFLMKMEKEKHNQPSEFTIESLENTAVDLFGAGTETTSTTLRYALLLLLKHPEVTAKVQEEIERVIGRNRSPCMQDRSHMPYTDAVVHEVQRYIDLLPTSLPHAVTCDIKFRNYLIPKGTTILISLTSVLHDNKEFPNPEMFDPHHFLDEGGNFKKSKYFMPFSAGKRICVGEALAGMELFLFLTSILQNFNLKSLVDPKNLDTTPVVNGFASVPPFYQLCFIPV
Regarding `CCOC(=O)COc1c(OC)cc(Cl)cc1C1Nc2ccccc2C(=O)N1c1cccc(C)c1` (centres undefined), the AC50 is 0.708 µM (active). Still for that read-out and setting: in the case of `CCn1ncc(/C=C/C(=O)NCc2cn(C)nc2C)c1C` it was “inactive”. `COc1ccccc1N1CCN(C(=O)C(NS(=O)(=O)c2cccs2)c2ccccc2)CC1` (centres undefined): the AC50 is 11.2 µM (active). On the same count and under the same terms, in the case of `O=S(=O)(c1cccc2cnccc12)N1CCNCC1` it was “inactive”. As for `CC(N)=NCCCC[C@H](N)C(=O)O`, the AC50 entry was “inactive”. As to `O=C(O)CCCSc1ccccc1`, the activity, negative = inhibition was 14.8% [at 11.4 µM] (inactive). For the compound `O=C(O)[C@@H]1[C@@H](C(=O)Nc2ncccn2)[C@@H]2C=C[C@@H]1O2`, the activity, negative = inhibition was 2.98% [at 11.4 µM] (inactive).

`CO[C@H]1C=CO[C@]2(C)Oc3c(C)c(O)c4c(O)c(c5c(c4c3C2=O)NC2(CCN(CC(C)C)CC2)N=5)=NC(=O)C(C)=CC=C[C@@H](C)[C@@H](O)[C@@H](C)[C@@H](O)[C@@H](C)[C@@H](OC(C)=O)[C@@H]1C`: the activity, negative = inhibition was 5.75% [at 25.6 µM] (inactive). With `CNc1cc(NS(=O)(=O)c2ccc(N)cc2)nc(NC)n1`, the AC50 was 2 µM (active).

On to `CCCCn1cnc2c(c(CC#N)nn2-c2ccccc2)c1=N`, for which the activity, negative = inhibition was -11.5% [at 11.4 µM] (inactive). Consider `CC(C)(C)c1c2c(c(C(C)(C)C)c3c1OCN(Cc1ccccc1)C3)OCN(Cc1ccccc1)C2`, for which the activity, negative = inhibition was -7.82% [at 11.4 µM] (inactive). With `Cc1ccc(NC(=O)c2ccc(CSc3nnc(-c4ccncc4)n3C)cc2)cc1`, the AC50 result was “inactive”. Regarding `CCCCCCCCN1C(=O)N(C)C(N(O)C(=O)NC)C1(C)C` (centres undefined), the AC50 entry was “inactive”. On the same count and under the same terms, in the case of `N#CCCn1c(=O)cnc2cnc(Oc3ccccc3)nc21` it was “inactive”; in that of `Cc1c(C(=O)NN2CCOCC2)nn(-c2ccc(Cl)cc2Cl)c1-c1ccc(I)cc1`, 6.31 µM (active). On the same count and under the same terms, in the case of `COc1ccccc1NC(=O)Cn1cncc1-c1ccc([N+](=O)[O-])cc1` it was “inactive”; in that of `O=C(c1cnccn1)N1CCC2(CCCN(Cc3nccs3)C2)CC1`, 15.8 µM (active).

As for `CNc1cc(-c2c(C)noc2C)ncn1`, the activity, negative = inhibition is 9.86% [at 2.29 µM] (inactive). Same read-out and setting: in the case of `CCN=C(N)CSS(=O)(=O)O` it was -1.49% [at 11.4 µM] (inactive); in that of `FC(F)(F)c1ccccc1-c1ccc2ncnc(NC3CC3)c2c1`, -6.68% [at 2.29 µM] (inactive). In the case of `O=C(O)CSc1cc(C(F)(F)F)nc(-c2ccccn2)n1`, the AC50 entry is “inactive”. As for `COc1ccccc1CNc1cc(-c2c(C)noc2C)ncn1`, the activity, negative = inhibition is -2.44% [at 2.29 µM] (inactive). With `C[C@@H](CN(C)C)CN1c2ccccc2CCc2ccccc21`, the AC50 entry was “inactive”. For `O=C(O)c1cc(-c2ccc3cc4c(cc3c2)OCO4)nc2ccccc12`, the activity, negative = inhibition was -17.1% [at 11.4 µM] (inactive).

As for `CSc1ccc(NC(=O)Nc2cc(C)ccn2)cc1`, the activity, negative = inhibition was -15.6% [at 11.4 µM] (inactive). On to `CN(Cc1ccco1)c1ncncc1-c1ccoc1`, for which the activity, negative = inhibition is -8.69% [at 2.29 µM] (inactive). For the compound `CCOc1ccc(NC2=NCC(=O)N2Cc2cccs2)cc1`, the half-maximal activity concentration (AC50) is 17.8 µM (active). Turning to `Cc1cc(Cc2cc(Cc3cc(C)cc(C(C)(C)C)c3O)c(C)cc2C)c(O)c(C(C)(C)C)c1`, the AC50 is 3.16 µM (active).

On to `O=C(CNC(=O)OCc1ccccc1)NCC(=O)N1CCCC1C(=O)OCc1ccccc1` (stereo not drawn) (Cbz-Gly-Gly-[ξP]-OBn), for which the AC50 result was “inactive”. The same measure, in the same setting: in the case of `NC(=O)C1(N2CCCCC2)CCN(C(=O)c2ccc(-n3cnnn3)cc2)CC1` it was “inactive”. In the case of `O=C(O)CSCCc1ccccc1`, the activity, negative = inhibition was 29.1% [at 11.4 µM] (inactive). On to `S[C@@H]1CCCN(Cc2ccccc2)C1`, for which the activity, negative = inhibition was -2.17% [at 11.4 µM] (inactive). In the case of `CN(C)C(=O)c1cn(N(C)c2ncc(C(F)(F)F)cc2Cl)c(=O)c2ccccc12`, the AC50 was 2.82 µM (active).

Regarding `CC(=O)C[C@H](c1ccc([N+](=O)[O-])cc1)c1c(O)c2ccccc2oc1=O`, the AC50 is 0.631 µM (active). For `CCOC(=O)CCc1c(C)nc2ncnn2c1C`, the AC50 result was “inactive”.

Turning to `CC(=O)[C@H]1CC[C@H]2[C@@H]3C=CC4=CC(=O)CC[C@@]4(C)[C@H]3CC[C@]12C`, the activity, negative = inhibition was -25% [at 25.6 µM] (inactive). With `c1ccc2c(c1)ncn2-c1ccc(-c2ccnc(-c3ccncc3)n2)cc1`, the half-maximal activity concentration (AC50) was 0.224 µM (active).

On to `Cc1cc(C)cc(N(C(=O)Cc2cccs2)C(C(=O)NC2CCCCC2)c2ccccn2)c1` (centres undefined), for which the AC50 is 17.8 µM (active). Still for that read-out and setting: in the case of `O=C(CNC(=O)Cc1ccccc1)NCC(=O)OCc1ccccc1` (PhAc-Gly-Gly-OBn) it was “inactive”. As for `Cc1ccc(CNC(=O)CCc2c(C)nc3ncnn3c2C)cc1`, the AC50 result was “inactive”.

As for `Cc1cc(Cc2c(C)c(C)c(Cc3cc(C)cc(C(C)(C)C)c3O)c(C)c2C)c(O)c(C(C)(C)C)c1`, the activity, negative = inhibition is 9.35% [at 11.4 µM] (inactive).

For `CCCC[C@@H]1C[C@H]1C(NC(=O)c1ccc(-c2ccccc2)cc1)c1ccc(-c2ccccc2)cc1` (some centres undefined), the AC50 result is “inactive”. Same read-out and setting: in the case of `COc1ccc(CCNc2nc(-c3cccnc3)cs2)cc1OC` it was 2.51 µM (active).

Take `CCNc1ncc2nc(-c3cc(F)cc(F)c3)c(=O)n(CCC#N)c2n1`: the AC50 entry was “inactive”. As to `CC(=O)N1CCC2(CCCN(c3ccccn3)C2)CC1`, the AC50 entry was “inactive”. On to `C[C@@H](C(=O)Nc1ccc2ccccc2c1)[C@H]1C[C@]1(C)[C@H](NS(=O)(=O)c1ccc2ccccc2c1)c1ccccc1`, for which the AC50 entry is “inactive”. Same read-out and setting: under `O=C(COc1ccc(Br)cc1)N1CCC(c2ccccc2)C1` (centres undefined) stands 14.1 µM (active). In the case of `CCCN1C(=O)C(Cc2nc3ccccc3c(=O)n2C)c2ccccc21` (centres undefined), the AC50 was 12.6 µM (active). For the compound `c1ccc2c(NCCN3CCOCC3)nc(-c3ccoc3)nc2c1`, the activity, negative = inhibition is -0.137% [at 2.29 µM] (inactive). Consider `Nc1[nH]n2c(=O)cc(-c3ccccc3)nc2c1N=Nc1ccccc1`, for which the AC50 is 15.8 µM (active).

With `Cc1cc(C)c(NC(=O)C[C@H](CC(=O)O)c2cccc3ccccc23)c(C(=O)N2CCC3(CCCC3)CC2)c1`, the AC50 entry is “inactive”. Same read-out and setting: under `O=C(O)CNC(=O)[C@@H](CS)Cc1ccccc1` stands “inactive”; under `Cc1cc(C(C)(C)C)cc(C)c1CC1=NCCN1`, “inactive”; under `CC1=C(CC(=O)O)c2cc(F)ccc2/C1=C\c1ccc(S(C)=O)cc1` (centres undefined), “inactive and 12.6 µM (active)”. Still for that read-out and setting: in the case of `Cc1ccc2nc(-c3cccnc3)oc2c1` it was 25.1 µM (active); in that of `COc1cc2nc(N3CCN(C(=O)[C@@H]4CCCO4)CC3)nc(N)c2cc1OC`, “inactive”.

For the compound `Cc1ccc(-c2n[nH]c(=S)n2/N=C/c2cccn2C)cc1`, the AC50 is 12.6 µM (active). Still for that read-out and setting: under `Cc1noc(C)c1C(=O)N1CCC[C@@]2(CCN(Cc3nccs3)C2)C1` stands “inactive”. Same read-out and setting: in the case of `CC(C)Nc1nc(NC(C)(C)C)nc(Oc2ccc(=O)n(-c3ccccc3)n2)n1` it was 20 µM (active).

Usually AC50 stands for the midpoint of the concentration-response curve, whichever way the signal moves.
